Source: PubChem BioAssay (National Center for Advancing Translational Sciences (NCATS))
FEN1 inhibitor = qHTS Assay for the Inhibitors of Human Flap endonuclease 1 (FEN1); P39748; Recombinant FEN1 flap cleavage, fluorescence, 15 min; Potency, µM (top dose mostly 114 µM), most hits filed as inhibitors; 0.35% of 390,000 active; AID 588795, 2011; also: nearly all actives have a fitted effect of over 65% in size
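Recombinant FEN1 (10 nM) was preincubated with pin-transferred compounds for 15 min at room temperature, then flap DNA substrate (50 nM final) was added. Plates were read at 0 and 15 min, and normalized concentration–response data were fitted to a four-parameter Hill equation.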
Pol beta inh-1 = qHTS Assay for Inhibitors of DNA Polymerase Beta; P06746; 1.3% of 340,000 active; Potency, µM (highest dose often 114 µM), hits mostly inhibitors; Pol beta primer extension/strand displacement, fluorescence kinetic
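Homogeneous kinetic assay of primer extension and strand displacement by 10 nM Pol beta, preincubated 15 min at room temperature with compound before 50 nM substrate (final) was added. Read at 0 and 10 min; four-parameter Hill fit.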
Pol eta inh-1 = qHTS for Inhibitors of Polymerase Eta. DNA polymerase eta (Homo sapiens), Q9Y253. recombinant Pol eta, fluorescent DNA replication assay. Potency, µM (doses to about 114 µM), most hits filed as inhibitors. 1.2% of 390,000 active. AID 588591, 2011
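Pol eta at 10 nM preincubated with compounds 15 min at room temperature; reaction started with fluorescent substrate (50 nM final) and read kinetically at 0 and 10 min.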
Pol iota inh = qHTS for Inhibitors of Polymerase Iota; DNA polymerase iota (Homo sapiens), Q9UNA4; AID 588590, 2011; 1% of 390,000 active; Pol iota fluorescent replication assay, 10 min; Potency, µM (highest dose often 115 µM), hits mostly inhibitors
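Pol iota at 10 nM preincubated 15 min with compounds at room temperature; reaction started with fluorescent substrate, 50 nM final. Fluorescence read kinetically at 0 and 10 min; buffer-only wells as negative control.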
WRN inhibitor = qHTS for Inhibitors of WRN Helicase | Bifunctional 3'-5' exonuclease/ATP-dependent helicase WRN (Homo sapiens), Q14191 | WRN helicase unwinding, fluorescent forked duplex, kinetic | Potency, µM (titrated, usually from 114 µM), most hits filed as inhibitors | 0.46% of 360,000 active | AID 651768, 2012; also: nearly all actives have a fitted effect of over 55% in size
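WRN at 20 nM final was preincubated with compound for 15 min at room temperature; reaction started with 100 nM forked duplex oligonucleotide carrying fluorophore and quencher plus 2 mM ATP (final). Unwinding followed kinetically by red fluorescence (ex 525/em 598 nm).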
POLK inh = qHTS for Inhibitors of Polymerase Kappa. 0.53% of 400,000 active. purified Pol kappa, fluorescent DNA synthesis assay, 10 min. Potency, µM (series often up to 107 µM), hits mostly inhibitors. AID 588579, 2011
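Pol kappa 10 nM + cpd, 15 min RT; start w/ substrate 50 nM final; fluorescence kinetic read, 0 and 10 min. Neg ctrl: buffer, no enzyme.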
Pol beta inh-2 = Inhibitors of DNA Polymerase Beta: Hit validation | shares compounds with Pol beta inh-1 | Potency, µM, most hits filed as inhibitors | AID 540280, 2011 | 87% of 250 active | Pol beta primer extension/strand displacement, fluorescence kinetic; calls by dose curve
Klenow inh = Inhibitors of DNA Polymerase Beta: Hit Validation in Klenow Fragment Assay. shares compounds with Pol beta inh-1. Klenow exo- polymerase counter-screen, fluorescent DNA substrate. activity change, negative = inhibition, % at 57.1 µM. 250 tested, under 10 active. AID 540300, 2011
HIV RT inh = Inhibitors of DNA Polymerase Beta: Hit Validation in HIV-RT Assay | shares compounds with Pol beta inh-1 | HIV-1 RT polymerase activity, counter-screen | activity % (negative = inhibition, positive = activation), % at 57.1 µM | 250 tested, under 10 active | AID 540301, 2011
POLB inh gel = Inhibitors of DNA Polymerase Beta: Hit Validation in Radiolabeled Extension Assay. shares compounds with Pol beta inh-1. radiolabeled primer extension gel assay, phosphorimager. inhibition, % at 10 µM. 91% of 110 active;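 active = inhibition at 10 µM of 30% or more; inconclusive = no clear call, values can overlap the other calls; inactive = inhibition at 10 µM under 30%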
TbPGK inh = qHTS for inhibitors of Phosphogylcerate Kinase: Hit Validation Screen; 79% of 500 active; Potency, µM (doses to about 57.5 µM), hits mostly inhibitors; TbPGK coupled GAPDH assay, Kinase-Glo luminescence; shares compounds with POLK inh; also: nearly all actives have a fitted effect of over 65% in size
Pol iota confirm = qHTS for Inhibitors of Polymerase Iota: Confirmatory Assay for Cherry-picked Compounds | Pol iota primer extension, TAMRA/BHQ fluorescence | shares compounds with POLK inh | Potency, µM, hits mostly inhibitors | 77% of 1,500 active
Pol eta inh-2 = qHTS for Inhibitors of Polymerase Eta: Confirmatory Assay for Cherry-picked Compounds; shares compounds with Pol eta inh-1; Pol eta primer extension, TAMRA/BHQ fluorescence, 10 min; Potency, µM, actives largely listed as inhibitors; 64% of 2,600 active; AID 720502, 2013
Each line names hits and unclear results; the compound was inactive in the other large screens (follow-up assays come after a bar, where shown). Only some compounds are listed: those with a hit (about 2.4% of all), similar ones and a draw of the others. Unless noted, calls follow the shape of the dose curve; as a rule, active = well fitted curve in the direction sought with a large enough effect; inconclusive = small, poorly fitted or top-dose-only effect, or another doubt; inactive = no such curve, though single readings can be large; an effect the other way counts as inactive or inconclusive.

CCOc1cc(/C=C(\C#N)C(=O)Nc2cccc(C(=O)O)c2)ccc1OCc1ccc(Br)cc1	FEN1 inhibitor inconclusive, Pol beta inh-1 10µM, Pol eta inh-1 inconclusive, Pol iota inh 7.1µM | Pol beta inh-2 3.5 | Klenow inh inactive | HIV RT inh inactive | Pol iota confirm 7.5
COc1cc(/C=C/c2ccnc3ccccc23)cc(OC)c1OC	FEN1 inhibitor inconclusive (no result: Pol beta inh-1, Pol eta inh-1, WRN inhibitor)
CCN(CC)c1cc(Cl)c2nonc2c1N	none
Cc1ccc(S(=O)(=O)Cc2ccc(C(=O)N3CCc4ccccc4C3)o2)cc1	Pol beta inh-1 16µM, Pol eta inh-1 20µM, Pol iota inh inconclusive, WRN inhibitor inconclusive, POLK inh 56µM | Pol beta inh-2 35 | Klenow inh inactive | HIV RT inh inactive | Pol iota confirm 42 | Pol eta inh-2 48
COc1ccc(C(=O)/C=C2\Sc3ccccc3N2C)cc1	FEN1 inhibitor inconclusive, WRN inhibitor inconclusive
CCOC(=O)c1sc2nc3c(SCCC(=O)O)cc(C(=O)c4cc(OC)ccc4O)cn3c(=O)c2c1C	FEN1 inhibitor inconclusive, Pol beta inh-1 2.8µM, Pol eta inh-1 11µM, Pol iota inh inconclusive | Pol beta inh-2 6.3 | Klenow inh inactive | HIV RT inh inactive
CC1=NN(c2ccc(C)c(C)c2)C(=O)/C1=C\C=C\c1ccc([N+](=O)[O-])o1	Pol beta inh-1 7.1µM, Pol eta inh-1 40µM, Pol iota inh 11µM, POLK inh 50µM | Pol beta inh-2 32 | Klenow inh inactive | HIV RT inh inactive | POLB inh gel 99 | Pol iota confirm 42 | Pol eta inh-2 54
O=C(NCCc1c[nH]c2ccccc12)c1ccccc1O	none (no result: FEN1 inhibitor, Pol beta inh-1, Pol eta inh-1, Pol iota inh, WRN inhibitor)
CC(C)(C)c1ccc(NC(=O)CSc2nnc3scc(-c4ccccc4)n23)cc1	none (no result: Pol eta inh-1, WRN inhibitor)
O=C1CC(c2ccccc2)N1c1ccccc1 (stereo unspecified)	none
CC(=O)Nc1ccc(S(=O)(=O)Nc2cccc(-n3cnnn3)c2)cc1	none
CCCCCCc1cc2cc(-c3nnc(-c4ccccc4OC)o3)c(=O)oc2cc1O	FEN1 inhibitor 45µM, Pol beta inh-1 14µM, Pol eta inh-1 8.9µM, Pol iota inh inconclusive, WRN inhibitor 45µM, POLK inh 20µM | Pol beta inh-2 7.1 | Klenow inh inactive | HIV RT inh inactive | TbPGK inh 10µM
O=C(Nc1cccc2cccnc12)OC(Cl)(Cl)Cl	none (no result: Pol beta inh-1, Pol eta inh-1, WRN inhibitor)
CCSc1nnc(NC(=O)C2Cc3ccccc3CN2S(=O)(=O)CC)s1 (stereo unspecified)	Pol beta inh-1 18µM, Pol eta inh-1 56µM, Pol iota inh inconclusive | Pol beta inh-2 28 | Klenow inh inactive | HIV RT inh inactive | POLB inh gel 100
O=C(Nc1cccc([N+](=O)[O-])c1)c1cc2ccccc2cc1O	Pol beta inh-1 17.8µM, Pol eta inh-1 inconclusive, Pol iota inh 44.7µM | Pol beta inh-2 28.2 | Klenow inh inactive | HIV RT inh inactive | POLB inh gel 97.7
CC(C)C(NC(=O)OCc1ccccc1)C(=O)OCC(=O)NCc1ccco1 (stereo unspecified)	Pol beta inh-1 20µM, Pol eta inh-1 8.91µM, Pol iota inh inconclusive, WRN inhibitor inconclusive, POLK inh inconclusive | Pol beta inh-2 inconclusive | Klenow inh inactive | HIV RT inh inactive | POLB inh gel 83.6
O=C(/C=C/c1ccccc1Cl)Nc1ccc2c(c1)C(=O)NC2=O	Pol beta inh-1 8.9µM, Pol eta inh-1 inconclusive, Pol iota inh inconclusive, WRN inhibitor inconclusive, POLK inh inconclusive | Pol beta inh-2 14 | Klenow inh inactive | HIV RT inh inactive | Pol iota confirm inconclusive
Cc1nn(-c2cccc(Cl)c2)c2nc(-c3ccco3)cc(C(=O)O)c12	Pol beta inh-1 14µM, Pol eta inh-1 18µM, Pol iota inh inconclusive, WRN inhibitor inconclusive | Pol beta inh-2 inconclusive | Klenow inh inactive | HIV RT inh inactive
CCN(CC(=O)Nc1ccc(NC(C)=O)cc1)C(=O)CSc1ncnc2sc(C)c(C)c12	Pol eta inh-1 inconclusive, Pol iota inh inconclusive (no result: Pol beta inh-1) | Pol eta inh-2 inconclusive
CCc1ccc(NC(=O)CN2C(=O)CC(c3ccccc3)Sc3ccccc32)cc1 (stereo unspecified)	none (no result: WRN inhibitor)
O=C(Nc1cccc(-c2cn3ccccc3n2)c1)c1cc2ccccc2oc1=O	FEN1 inhibitor inconclusive, Pol beta inh-1 4µM, Pol eta inh-1 inconclusive, Pol iota inh inconclusive, WRN inhibitor inconclusive | Pol beta inh-2 5.6 | Klenow inh inactive | HIV RT inh inactive | Pol iota confirm inconclusive
O=c1c2c3c(sc2[nH]c(=S)n1Cc1ccco1)CCC3	FEN1 inhibitor inconclusive, Pol beta inh-1 8.9µM, Pol eta inh-1 20µM, Pol iota inh 18µM, WRN inhibitor inconclusive, POLK inh inconclusive | Pol beta inh-2 16 | Klenow inh inactive | HIV RT inh inactive | Pol iota confirm 42 | Pol eta inh-2 43
Nc1c(C(=O)NC2CC2)sc2nc3c(c(-c4ccco4)c12)CC/C3=C/c1ccco1	FEN1 inhibitor 5.62µM, Pol beta inh-1 0.631µM, Pol eta inh-1 0.708µM, Pol iota inh inconclusive, WRN inhibitor 50.1µM, POLK inh 0.708µM | Pol beta inh-2 28.2 | Klenow inh inactive | HIV RT inh inconclusive | POLB inh gel 100.0
